# The supplement of paper PMC4466140
# How the values were obtained:
# Assay in all cases: SPOT peptide array binding signal intensity (averaged, normalized) (arbitrary units (background-subtracted, floor 0; scale differs between SH3 domains)); higher = stronger binding of the SH3 domain to the peptide
# AgAbp1 = biological target: AgAbp1
# Outline: (§1)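 GST-SH3 fusions from four yeast species, purified on glutathione Sepharose, were incubated at 10 μg/ml overnight at 4°C on membranes of synthetic 15-mer peptides in which cysteines were replaced with serines. Binding signal is the normalized, background-subtracted spot intensity averaged over replicates, in domain-specific arbitrary units.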
# AgBbc1 = biological target: AgBbc1
# Outline: as §1
# AgBem1-D1 = biological target: AgBem1-D1
# Outline: as §1
# AgBzz1-D1 = biological target: AgBzz1-D1
# Outline: as §1
# AgBzz1-D2 = biological target: AgBzz1-D2
# Outline: as §1
# AgCyk3 = biological target: AgCyk3
# Outline: as §1
# AgFus1 = biological target: AgFus1
# Outline: as §1
# AgHof1 = biological target: AgHof1
# Outline: as §1
# AgHse1 = biological target: AgHse1
# Outline: as §1
# AgLsb1 = biological target: AgLsb1
# Outline: as §1
# AgLsb4 = biological target: AgLsb4
# Outline: as §1
# AgMyo5 = biological target: AgMyo5
# Outline: as §1
# AgNbp2 = biological target: AgNbp2
# Outline: as §1
# AgRvs167 = biological target: AgRvs167
# Outline: as §1
# AgSho1 = biological target: AgSho1
# Outline: as §1
# AgSla1-D1-D2 = biological target: AgSla1-D1-D2
# Outline: as §1
# AgSla1-D3 = biological target: AgSla1-D3
# Outline: as §1
# CaAbp1-D1 = biological target: CaAbp1-D1
# Outline: as §1
# CaAbp1-D2 = biological target: CaAbp1-D2
# Outline: as §1
# CaBbc1 = biological target: CaBbc1
# Outline: as §1
# CaBem1-D1 = biological target: CaBem1-D1
# Outline: as §1
# CaBzz1-D1 = biological target: CaBzz1-D1
# Outline: as §1
# CaBzz1-D2 = biological target: CaBzz1-D2
# Outline: as §1
# CaCyk3 = biological target: CaCyk3
# Outline: as §1
# CaFus1 = biological target: CaFus1
# Outline: as §1
# CaHof1 = biological target: CaHof1
# Outline: as §1
# CaHse1 = biological target: CaHse1
# Outline: as §1
# CaLsb1 = biological target: CaLsb1
# Outline: as §1
# CaLsb4 = biological target: CaLsb4
# Outline: as §1
# CaMyo5 = biological target: CaMyo5
# Outline: as §1
# CaNbp2 = biological target: CaNbp2
# Outline: as §1
# CaRvs167 = biological target: CaRvs167
# Outline: as §1
# CaRvs167-3 = biological target: CaRvs167-3
# Outline: as §1
# CaSho1 = biological target: CaSho1
# Outline: as §1
# CaSla1-D1-D2 = biological target: CaSla1-D1-D2
# Outline: as §1
# CaSla1-D3 = biological target: CaSla1-D3
# Outline: as §1
# ScAbp1 = biological target: ScAbp1
# Outline: as §1
# ScBbc1 = biological target: ScBbc1
# Outline: as §1
# ScBem1-D1 = biological target: ScBem1-D1
# Outline: as §1
# ScBzz1-D1 = biological target: ScBzz1-D1
# Outline: as §1
# ScBzz1-D2 = biological target: ScBzz1-D2
# Outline: as §1
# ScCyk3 = biological target: ScCyk3
# Outline: as §1
# ScFus1 = biological target: ScFus1
# Outline: as §1
# ScHof1 = biological target: ScHof1
# Outline: as §1
# ScHse1 = biological target: ScHse1
# Outline: as §1
# ScLsb1 = biological target: ScLsb1
# Outline: as §1
# ScLsb2 = biological target: ScLsb2
# Outline: as §1
# ScLsb3 = biological target: ScLsb3
# Outline: as §1
# ScLsb4 = biological target: ScLsb4
# Outline: as §1
# ScMyo3 = biological target: ScMyo3
# Outline: as §1
# ScMyo5 = biological target: ScMyo5
# Outline: as §1
# ScNbp2 = biological target: ScNbp2
# Outline: as §1
# ScPex13 = biological target: ScPex13
# Outline: as §1
# ScRvs167 = biological target: ScRvs167
# Outline: as §1
# ScSho1 = biological target: ScSho1
# Outline: as §1
# ScSla1-D1-D2 = biological target: ScSla1-D1-D2
# Outline: as §1
# ScSla1-D3 = biological target: ScSla1-D3
# Outline: as §1
# SpAbp1-D1 = biological target: SpAbp1-D1
# Outline: as §1
# SpBbc1 = biological target: SpBbc1
# Outline: as §1
# SpBzz1-D1 = biological target: SpBzz1-D1
# Outline: as §1
# SpBzz1-D2 = biological target: SpBzz1-D2
# Outline: as §1
# SpCyk3 = biological target: SpCyk3
# Outline: as §1
# SpHof1 = biological target: SpHof1
# Outline: as §1
# SpHof1-2 = biological target: SpHof1-2
# Outline: as §1
# SpHof1-3 = biological target: SpHof1-3
# Outline: as §1
# SpHse1 = biological target: SpHse1
# Outline: as §1
# SpLsb1 = biological target: SpLsb1
# Outline: as §1
# SpLsb4 = biological target: SpLsb4
# Outline: as §1
# SpMyo1 = biological target: SpMyo1
# Outline: as §1
# SpNbp2 = biological target: SpNbp2
# Outline: as §1
# SpPex13 = biological target: SpPex13
# Outline: as §1
# SpRvs167 = biological target: SpRvs167
# Outline: as §1
# SpSla1-D1-D2 = biological target: SpSla1-D1-D2
# Outline: as §1
# SpSla1-D3 = biological target: SpSla1-D3
# Outline: as §1
binder,measurement,setting,value
IHTRRPSSTSQYLIR,SPOT peptide array binding signal intensity,AgAbp1,235
same,SPOT peptide array binding signal intensity,AgBbc1,354
same,SPOT peptide array binding signal intensity,AgBem1-D1,254
same,SPOT peptide array binding signal intensity,AgBzz1-D1,73.5
same,SPOT peptide array binding signal intensity,AgBzz1-D2,58.5
same,SPOT peptide array binding signal intensity,AgCyk3,4
same,SPOT peptide array binding signal intensity,AgFus1,406
same,SPOT peptide array binding signal intensity,AgHof1,44.2
same,SPOT peptide array binding signal intensity,AgHse1,202
same,SPOT peptide array binding signal intensity,AgLsb1,242
same,SPOT peptide array binding signal intensity,AgLsb4,32
same,SPOT peptide array binding signal intensity,AgMyo5,194
same,SPOT peptide array binding signal intensity,AgNbp2,106
same,SPOT peptide array binding signal intensity,AgRvs167,1.33
same,SPOT peptide array binding signal intensity,AgSho1,22.5
same,SPOT peptide array binding signal intensity,AgSla1-D1-D2,44
same,SPOT peptide array binding signal intensity,AgSla1-D3,11.8
same,SPOT peptide array binding signal intensity,CaAbp1-D1,732
same,SPOT peptide array binding signal intensity,CaAbp1-D2,571
same,SPOT peptide array binding signal intensity,CaBbc1,415
same,SPOT peptide array binding signal intensity,CaBem1-D1,43
same,SPOT peptide array binding signal intensity,CaBzz1-D1,249
same,SPOT peptide array binding signal intensity,CaBzz1-D2,267
same,SPOT peptide array binding signal intensity,CaCyk3,17
same,SPOT peptide array binding signal intensity,CaFus1,699
same,SPOT peptide array binding signal intensity,CaHof1,0.5
same,SPOT peptide array binding signal intensity,CaHse1,110
same,SPOT peptide array binding signal intensity,CaLsb1,22
same,SPOT peptide array binding signal intensity,CaLsb4,150
same,SPOT peptide array binding signal intensity,CaMyo5,208
same,SPOT peptide array binding signal intensity,CaNbp2,94.5
same,SPOT peptide array binding signal intensity,CaRvs167,19.7
same,SPOT peptide array binding signal intensity,CaRvs167-3,69.5
same,SPOT peptide array binding signal intensity,CaSho1,369
same,SPOT peptide array binding signal intensity,CaSla1-D1-D2,126
same,SPOT peptide array binding signal intensity,CaSla1-D3,15.8
same,SPOT peptide array binding signal intensity,ScAbp1,97.5
same,SPOT peptide array binding signal intensity,ScBbc1,144
same,SPOT peptide array binding signal intensity,ScBem1-D1,40.5
same,SPOT peptide array binding signal intensity,ScBzz1-D1,50
same,SPOT peptide array binding signal intensity,ScBzz1-D2,50.5
same,SPOT peptide array binding signal intensity,ScCyk3,35
same,SPOT peptide array binding signal intensity,ScFus1,593
same,SPOT peptide array binding signal intensity,ScHof1,1
same,SPOT peptide array binding signal intensity,ScHse1,465
same,SPOT peptide array binding signal intensity,ScLsb1,3
same,SPOT peptide array binding signal intensity,ScLsb2,162
same,SPOT peptide array binding signal intensity,ScLsb3,158
same,SPOT peptide array binding signal intensity,ScLsb4,6.5
same,SPOT peptide array binding signal intensity,ScMyo3,82
same,SPOT peptide array binding signal intensity,ScMyo5,243
same,SPOT peptide array binding signal intensity,ScNbp2,267
same,SPOT peptide array binding signal intensity,ScPex13,10.8
same,SPOT peptide array binding signal intensity,ScRvs167,19.8
same,SPOT peptide array binding signal intensity,ScSho1,585
same,SPOT peptide array binding signal intensity,ScSla1-D1-D2,172
same,SPOT peptide array binding signal intensity,ScSla1-D3,14.5
same,SPOT peptide array binding signal intensity,SpAbp1-D1,826
same,SPOT peptide array binding signal intensity,SpBbc1,60
same,SPOT peptide array binding signal intensity,SpBzz1-D1,632
same,SPOT peptide array binding signal intensity,SpBzz1-D2,6.5
same,SPOT peptide array binding signal intensity,SpCyk3,10
same,SPOT peptide array binding signal intensity,SpHof1,51
same,SPOT peptide array binding signal intensity,SpHof1-2,10.5
same,SPOT peptide array binding signal intensity,SpHof1-3,669
same,SPOT peptide array binding signal intensity,SpHse1,352
same,SPOT peptide array binding signal intensity,SpLsb1,292
same,SPOT peptide array binding signal intensity,SpLsb4,138
same,SPOT peptide array binding signal intensity,SpMyo1,138
same,SPOT peptide array binding signal intensity,SpNbp2,96.5
same,SPOT peptide array binding signal intensity,SpPex13,10
same,SPOT peptide array binding signal intensity,SpRvs167,31.3
same,SPOT peptide array binding signal intensity,SpSla1-D1-D2,2
same,SPOT peptide array binding signal intensity,SpSla1-D3,6
